A word on the inhibition: it is the relative decrease from the control value, in per cent.

SMILES strings stand for the structures. Among all 360,000 compounds or so, about 6,200 (1.7%) were called active.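 The calls were made as follows: active = inhibition of at least 50% at 20 µM; inactive = the rest.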 The list comes from a sample in which actives are over-represented; it also holds similar structures and randomly drawn compounds.

In PubChem BioAssay AID588405 (Sanford-Burnham Center for Chemical Genomics, 2011) one finds inhibition data, which are given here for 93 molecules.

This assay is described as follows: inhibition of PEG-3 promoter activity – cell-based, HeLa, luciferase luminescence, primary screen (AID 588405). The settings on record: HeLa PEG-Prom luciferase reporter, overnight, at 20 µM, active compounds read high. On the technique in general: Reporter assays use an easily measured gene product as a stand-in for the process of interest.
Turning to `CC1(C)C2CCC1(C)C(OC(=O)c1ccc(O)cc1)C2` (stereo not drawn), the inhibition is -14.1% (inactive).
`CN(Cc1ccc(C(F)(F)F)cc1)C(=O)[C@H]1O[C@@H](n2cnc3c(N)ncnc32)[C@H](O)[C@@H]1O`: the inhibition is 6.54% (inactive).
On to `COc1ccc(CN(C)C(=O)Cc2c[nH]c3ccccc23)c(OC)c1OC`, for which the inhibition is 13.2% (inactive).
Consider `COC(=O)CCCCC1=CCC2C(=O)C=C(O)C2C1` (stereo not drawn), for which the inhibition was 0.22% (inactive).
As for `Cc1cccn2c(=O)c(/C=C(\C#N)S(=O)(=O)c3ccc(Cl)cc3)c(N3CCC(C(N)=O)CC3)nc12`, the inhibition is -3.35% (inactive).
In the case of `COc1ccc(OC)c(C(O)c2ncc(-c3cccc(C(F)(F)F)c3)[nH]2)c1` (stereo not drawn), the inhibition is 1.51% (inactive).
Take `CCCCC(=O)N(C)c1c(CC)nc2c(OCc3ccc(S(C)(=O)=O)cc3)cccn12`: the inhibition is -0.29% (inactive).
On to `CCN(CC)CCOc1ccc2c(c1)C(=NNC(=O)c1ccccn1)c1cc(OCCN(CC)CC)ccc1-2`, for which the inhibition was 109% (active).
As for `COc1ccc(CN2CCCCC2C)cc1OC` (stereo not drawn), the inhibition is 11.9% (inactive).
Under `CCCCNC(=O)C(C)N(CCN(C)C)C(=O)CCCCCN1C(=O)NC(c2ccc(Cl)cc2)C(C(=O)OCc2ccccc2)=C1C` (stereo not drawn) stands 91.8% (active); under `CC(C)(CCl)C(=O)Nc1ccc(Sc2ccc(F)cc2)cc1`, -14% (inactive); under `CCNC(=S)Nc1ccc2c(c1)c(=O)n(C)n2Cc1ccc(Cl)cc1`, -3.64% (inactive).
As to `CC(NCC(=O)Nc1ccccc1C(=O)NC1CC1)c1ccccc1Cl` (stereo not drawn), the inhibition was 6.43% (inactive).
Regarding `COC(=O)c1ccc2nc(-c3ccc(Cl)cc3)c(Cc3cccc(F)c3)n2c1`, the inhibition was -38.1% (inactive).
As for `COc1ccccc1Nc1ncnc2c1oc1ccccc12`, the inhibition is -388% (inactive).
Take `CN1C(=O)c2ccccc2C(C(=O)NCCCN2CCCC2)C1c1c[nH]c2ccccc12` (stereo not drawn): the inhibition is -1.25% (inactive).
For the molecule `CC(O)c1ccc(OCCN(C)c2ccccn2)cc1` (stereo not drawn), the inhibition is -135% (inactive).
Under `CC1(Oc2ccc(Cl)cc2)CCN(Cc2csc3ccccc23)C1` (stereo not drawn) stands -17.9% (inactive); under `CCOC(=O)c1ccc(-c2ccc3ncnc(N(C)Cc4sccc4C)c3c2)o1`, 31.1% (inactive).
As for `CCC(C)Cn1c(O)cc2nn(-c3nc4ccccc4s3)c(=O)c-2c1C` (stereo not drawn), the inhibition is 96.7% (active).
Take `CCC(C)N(C(=O)CSc1nnnn1-c1ccccc1OC)C1CCS(=O)(=O)C1` (stereo not drawn): the inhibition is 6.27% (inactive).
`Cn1c(=O)[nH]c(=O)c2c1nc(N1CCN(C(c3ccccc3)c3ccccc3)CC1)n2CCO`: the inhibition is 74.6% (active).
The same measure for `Cc1csc(NC(=O)CSc2nc(=O)cc(N)n2-c2ccc(F)cc2)n1`: 1.12% (inactive); for `COc1ccc(C(=O)N2CCCCC2c2cc(C(=O)Nc3ccccc3)no2)cc1` (stereo not drawn): 1.75% (inactive).
As to `NCCCCC(C(=O)O)N(C(=O)OCc1ccccc1)C(=O)OCc1ccccc1` (stereo not drawn), the inhibition is 5.74% (inactive).
Regarding `Cc1ccc(-c2nn(-c3ccccc3)cc2/C=C2\SC(=S)N(CCCCCC(=O)O)C2=O)o1`, the inhibition is -22.9% (inactive).
Turning to `COc1ccc(CCNC(=O)Nc2ccc3c(c2)c(=O)n(C)n3C)cc1OC`, the inhibition is -7.49% (inactive).
The same measure for `CC1=C(C(=O)N2CCOCC2)CC(CC(=O)NCCCN(C)C)C(=O)N1Cc1ccc(C(C)(C)C)cc1` (stereo not drawn): -10.2% (inactive).
The same measure for `CN(CC1CCCO1)S(=O)(=O)c1ccc(C(=O)Nc2ccc(F)cc2)cc1` (stereo not drawn): 21.5% (inactive); for `Brc1ccc2nc(-c3ccccc3)c(Cc3ccccc3)n2c1`: -51% (inactive); for `CCN1CCN(c2nc(Nc3cc(OC)ccc3OC)nc(Nc3cc(OC)ccc3OC)n2)CC1`: 52.3% (active).
`CC[C@@H]1Cc2cc(O)ccc2C2=C1c1ccc(O)cc1C[C@H]2CC`: the inhibition is 64.8% (active).
Consider `CNC(=O)c1cccc2nc3ccccc3nc12`, for which the inhibition was 6.22% (inactive).
Regarding `COc1ccccc1NC(=O)Nc1nc(CC(=O)Nc2ccccc2F)cs1`, the inhibition was 4.34% (inactive).
With `Cn1c(Cc2csc(N)n2)nnc1SC/C=C/c1ccccc1`, the inhibition was -0.48% (inactive).
In the case of `CC(=O)Nc1ccc(CNc2nc(NCCN(C)C)nc3cc(-c4ccccc4)sc23)cc1`, the inhibition is 97.3% (active).
Take `O=S1(=O)CC(N2CCC(Cc3ccccc3)CC2)CN1Cc1ccccc1` (stereo not drawn): the inhibition was -15.6% (inactive).
Under `S=c1nc2ccccc2c2nc(-c3cccnc3)[nH]n12` stands -35.9% (inactive).
`O=C(O)C1=CCCN(CCON=C(c2ccccc2)c2ccccc2)C1`: the inhibition was -3.93% (inactive).
As to `CC1(C(=O)NS(=O)(=O)c2cccc(F)c2)CCN1C(=O)c1cccc2ccccc12` (stereo not drawn), the inhibition was -0.5% (inactive).
Take `Cc1oc2cc(Br)c(O)c(Br)c2c1C(=O)c1ccccc1`: the inhibition was -69.5% (inactive).
Regarding `C#Cc1cc(N2CCN(C(=O)c3ccoc3)CC2)n2nc(-c3cccc(Cl)c3)cc2n1`, the inhibition was 79.3% (active).
As to `CSc1ccc(C(=O)C2CCCN(C(=O)c3ccc(C)nc3)C2)cc1` (stereo not drawn), the inhibition is 1.04% (inactive).
`CSc1nnnn1-c1c(C)cc(C)cc1C`: the inhibition is 7.96% (inactive).
Turning to `COc1ccc(/C(C)=N/N2CCOCC2)c(O)c1`, the inhibition is -9.18% (inactive).
For the molecule `CC(NC(=O)Nc1ccccc1)C(c1cccs1)N1CCN(c2ccccc2)CC1` (stereo not drawn), the inhibition was 66.2% (active).
In the case of `COc1ccc(-c2cc3nc(NCCOc4ccccc4)ccn3n2)cc1`, the inhibition is -70.4% (inactive).
For the molecule `CCN1CCN(CCNC(=O)c2ccc3c(c2)NC(=O)/C(=C\c2cccc(Cl)c2)S3)CC1`, the inhibition was 99.5% (active).
For `CN(C)C(=S)Nc1ccc(Br)cc1Cl`, the inhibition is 4.24% (inactive).
Under `COc1cccc(CNCCc2c[nH]c3ccccc23)c1OCc1ccccc1F` stands 92.7% (active).
As for `CS(=O)(=O)c1cccc(-c2ccc3nncn3c2)c1`, the inhibition was -2.9% (inactive).
Under `COc1ccc(-c2cc(NC=O)c3ncc(-c4ccccc4)n3c2)cc1OC` stands 49.4% (inactive); under `CCc1nc2c(OCCOc3ccccc3)cccn2c1N(C)C(=O)c1ccc(OC)cc1`, 11.8% (inactive).
`COc1cccc(NC(=O)C2(C)CCN2C(=O)CCC2CCCC2)c1` (stereo not drawn): the inhibition is 9.97% (inactive).
Under `Cc1nc(Nc2ccccc2F)c2nnn(Cc3ccccc3Cl)c2n1` stands 8.32% (inactive); under `Cc1csc(NC(=O)CSc2nc(=O)n(CCCN(C)C)c3c2CCC3)n1`, 4.74% (inactive).
On to `Cc1nc2c(-c3ccccc3)c(C)[nH]n2c(=O)c1Cl`, for which the inhibition is 13.1% (inactive).
Turning to `O=C(Cc1cccc2ccccc12)NNC(=O)Nc1ccc(Cl)cc1`, the inhibition is -102% (inactive).
On to `CC1CC(C)CN(CCOc2cccc3ccccc23)C1` (stereo not drawn), for which the inhibition is -6.14% (inactive).
The same measure for `CCCNC(=O)C1(C)CCN(C(=O)c2ccc(F)cc2Cl)C1` (stereo not drawn): 1.51% (inactive); for `CCOc1ccc2nc(NC(=O)c3cc([N+](=O)[O-])ccc3N3CCOCC3)sc2c1`: 61.8% (active).
With `O=C(NN=Cc1ccc2c(c1)CCC2)c1ccccc1O`, the inhibition is -215% (inactive).
In the case of `CCOC(=O)C1CN(S(=O)(=O)c2ccc(OC)cc2)c2cc(Cl)ccc2O1` (stereo not drawn), the inhibition is 8.58% (inactive).
On to `O=C(NCC12CC3CC(C1)CC(CNC(=O)N1CCCC1)(C3)C2)N1CCCC1`, for which the inhibition was 18.2% (inactive).
Consider `COc1ccc(OC)c(NC(=O)c2cc(-c3cc(F)ccc3OCC3CCCO3)n[nH]2)c1` (stereo not drawn), for which the inhibition is 25.5% (inactive).
As to `Cc1ccc(CS(=O)Cc2ccc(C(=O)N3CCOCC3)o2)cc1` (stereo not drawn), the inhibition is 11.9% (inactive).
Under `Cc1ccccc1NC(=O)Cc1nc(COC(=O)c2ccc(C(F)(F)F)cc2)cs1` stands -7.19% (inactive).
Consider `Cc1c(-c2ccccc2)n[nH]c1C(=O)N=Nc1c(O)[nH]c2ccccc12`, for which the inhibition was -126% (inactive).
With `CNc1cncc(-c2ccc(NS(C)(=O)=O)cc2)n1`, the inhibition is 21.2% (inactive).
Regarding `CC(=O)Nc1ccc(NC(=O)C(C)OC(=O)c2ccccc2C(=O)c2ccc(Cl)c([N+](=O)[O-])c2)cc1` (stereo not drawn), the inhibition is 93.7% (active).
Regarding `CN(C)c1cccc(NC(=O)c2ccc(-c3ccc(F)c(F)c3)c3ccoc23)c1`, the inhibition is -43.1% (inactive).
As to `CN(CCO)c1ccc(/C=N/Nc2nncc3ccccc23)cc1`, the inhibition is 63.9% (active).
Turning to `COC(=O)Cc1ccc(OC2(C)CCN(Cc3ccc4c(c3)OCCO4)C2)cc1` (stereo not drawn), the inhibition is -18.6% (inactive).
As to `CNC[C@H]1OCc2cnnn2CCCC(=O)N([C@H](C)CO)C[C@@H]1C`, the inhibition is -4.6% (inactive).
With `O=C(NCC1CCN(Cc2ccccc2Cl)CC1)Nc1cccc(Cl)c1`, the inhibition was 27.8% (inactive).
For the molecule `C=CC(=O)Nc1ccc(Nc2ccnc(Nc3ccc(N4CCN(C)CC4)cc3)n2)cc1`, the inhibition was 20.3% (inactive).
In the case of `COc1ccccc1C(=O)COC(=O)COc1ccc(C#N)cc1`, the inhibition is 10.1% (inactive).
The same measure for `CCOC(=O)C1=C(CN2CCc3ccccc32)NC(=O)NC1c1ccc(Cl)cc1` (stereo not drawn): 61.5% (active).
Under `C#CCOc1ccc(/C=C2/C(=O)ON=C2C)cc1OCC` stands 27.9% (inactive).
Regarding `CC(C)(C)S(=O)N1Cc2cc(C(=O)NCCCN3CCOCC3)nc(-c3cccc(-c4cc5ccccc5o4)c3)c2[C@H]1CCO` (stereo partly drawn), the inhibition is -6.92% (inactive).
On to `CC(C)(C)c1cc(C(=O)N/N=C/c2ccc([N+](=O)[O-])s2)n[nH]1`, for which the inhibition is 50.6% (active).
For `COc1cc(OC)cc(-c2sc3ccc(OC)cc3c2-c2ccc3cc[nH]c3c2)c1`, the inhibition is 2.15% (inactive).
Regarding `Cc1nc2c(c(C)nn2-c2ccccc2)c(C)c1C`, the inhibition is 21.8% (inactive).
The same measure for `CCCS(=O)(=O)NC(=O)C1(C)CCCN(C(=O)c2cccs2)C1` (stereo not drawn): 12.1% (inactive); for `O=C1/C(=C/c2ccc(F)cc2)SC(=S)N1CCCC(=O)N1CCCCC1CCO` (stereo not drawn): 58.3% (active).
Take `CCn1cc(C(=O)NCC2COc3ccccc3O2)c2cc(OC)c(OC)cc2c1=O` (stereo not drawn): the inhibition was 8.43% (inactive).
Under `CCN(CC(=O)Nc1c(F)cccc1F)C(=O)c1ccc(S(=O)(=O)N2CCCCC2)cc1` stands 3.57% (inactive).
`COc1ccc(S(=O)(=O)N2CCCCC2)cc1NC(=O)c1cc([N+](=O)[O-])ccc1N1CCOCC1`: the inhibition is 13.5% (inactive).
The same measure for `COc1ccc(C(=O)/C=C/c2ccc(-c3ccccc3)cc2)cc1CSCC(=O)O`: 98.8% (active); for `CC(C)(C)OC(=O)C[C@@H]1C/C=C\C[C@@H](CC(=O)N[C@H](CO)Cc2ccccc2)C(=O)NC[C@@H](c2ccccc2)OC1=O`: -6.65% (inactive); for `COc1ccc(NC(=O)c2sc(=O)n(Cc3ccc(S(=O)(=O)N(C)C)cc3)c2C)cc1`: 2.16% (inactive).
With `Cc1ccc(C(=O)N2CC(=O)Nc3ccc(F)cc3C2c2ccc(F)cc2)cc1` (stereo not drawn), the inhibition is 17.9% (inactive).
Take `NC(N)=N/N=C/c1ccc(OCc2ccc(Cl)cc2Cl)cc1`: the inhibition is 99.3% (active).
